Experimental findings from PubChem BioAssay (EPA / NIEHS) are described below.

Each structure is given as a SMILES string. Active and inactive are the calls of the source. Rule for the calls: active = hit-call score of the fitted dose curve at least 0.9, where 1 is the maximum; inactive = score below 0.9.

Read-out in this test: Cytochrome P450 (CYP2B6), CYP2B6 (gene 1555)
Briefly: LTEA_HepaRG_CYP2B6: Life Technologies and Expression Analysis (LTEA) Assay for Cytochrome P450 (CYP2B6) using HepaRG (AID 2283481). The conditions noted are these: mRNA level, 48 h; actives raise or lower the signal. The method, then:
LTEA_HepaRG is a cell based, multiplexed-readout assay that uses HepaRG, a human liver cell line, with measurements taken at 48 hours after chemical dosing on a 96-well plate.LTEA_HepaRG_CYP2B6 is one of 102 assay component(s) measured in the LTEA HepaRG cell culture assay. It is a marker of NR mediated metabolism.Data from the assay component LTEA_HepaRG_CYP2B6 was analyzed into 1 endpoint. This assay endpoint, LTEA_HepaRG_CYP2B6, was analyzed with bidirectional fitting relative to DMSO as the negative control and baseline of activity. Using a type of inducible reporter, measures of mRNA induction for gain or loss-of-signal activity can be used to understand regulation of transcription factor activity. To generalize the intended target to other relatable targets, this assay endpoint is annotated to the cyp intended target family, where the subfamily is xenobiotic metabolism.
A total of 1060 chemcials from the ToxCast library were tested in eight-point concentration-response experiments. Cell culture and cytotoxicity assays were conducted at Thermo Fisher Scientific's Custom Services facility (Madison, WI). A single lot of human HepaRG cells (Thermo Fisher Scientific, Frederick, MD) was used for the cell culture experiments. 96-well format collagen type I coated plates of human HepaRG cells were prepared using established methods. Briefly, cryopreserved HepaRG cells were thawed, plated at a density of approximately 100,000 cells/well in HepaRG Thaw, Plate, and General Purpose media (HPRG770, Thermo Fisher Scientific), and incubated for 48 hours. 0.5% DMSO was selected as vehicle control to balance the requisite need of DMSO in HepaRG cultures to maintain differentiation (for example, baseline metabolism, proportions of hepatocytes vs. cholangiocytes), while enabling further hepatic receptor pathway activation (for example, PXR and CAR) in response to chemical exposure. 48 hours after plating, the culture medium was replaced with HepaRG Serum-Free Incudtion Media. Cells were exposed to each test chemical in duplicate and maintained in CO2 incubators for another 48 hours. Chemical plates were thawed to room temperature and 200x concentrations of treatment groups were prepared. 8-point conentration-reponse curves were made with the highest exposure at 100 uM, followed by half-log dilutions, all in 0.5% DMSO. Each test plate contained variouse controls, induction positive controls (1mM phenobarbital), cytotoxicity positive controls ([…] aflatoxin B1), vehicle controls (0.5% DMSO), and total lysis controls (0.5% DMSO). Cell morphology images were taken using an Essen IncuCyte FLR automated microscope, with six 96-well plates imaged in about 24 minutes. Images were captured and exported and JPEG files. Spent culture media was transfered to black-well plates for the LDH assay, and remaining media was sorted at -80 C for later use. Cells were treated with RLT buffer and frozen until shipped for gene expression analysis. Total RNA was isolated from the cell suspension in 75 uL of Buffer RLT (Qiagen, Germantown, MD 20874) by Quintiles/Expression Analysis (Durham, NC) using a custom isolation procedure. Total RNA from each plate well was transferred to a preamplification plate. Fluidigm's 96.96 Dynamic ArrayTM (Fluidigm, Amsterdam, the Netherlands) technology was used for gene expression analyses by quantitative reverse transcription polymerase chain reaction (qRT-PCR, performed by Quintiles/Expression Analysis, Durham, NC)89. Standard TaqManTM Assays (Applied Biosystems/ThermoFisher Scientific, Foster City, CA) were used to assess the expression of 93 genes selected based on their selectivity and sensitivity to important hepatic receptors known to be modulated by environmental chemicals; importance in human hepatocyte functionality; and hepatotoxicity. […]
For orientation: AC50 means the concentration giving half of the maximal activity seen. Consider `CCCOc1ccc(S(=O)(=O)N2CCN(CC)CC2)cc1-c1nc2c(CC)n(Cc3ccccn3)nc2c(=O)[nH]1`, for which the AC50 was 5.14 µM (active).

As for `OCCNCCO`, the concentration at half-maximal activity (AC50) was 50 µM (active). On to `COS(C)(=O)=O`, for which the molecule was classed as inactive. For the molecule `CCCCCCCCN(C)C`, the call was inactive.

Regarding `COc1cc2c(c(OC)c1OC)-c1ccc(OC)c(=O)cc1[C@@H](NC(C)=O)CC2`, the half-maximal activity concentration (AC50) is 0.0986 µM (active). Same read-out and setting: for `C=CCc1cc(S(=O)(=O)c2ccc(O)c(CC=C)c2)ccc1O` the value was 80.6 µM (active). For `O=c1[nH]cnc2c1ncn2[C@H]1CC[C@@H](CO)O1`, the call was inactive. Still for that read-out and setting: the entry for `CC(C)CCCCCCOC(=O)C1CCCCC1C(=O)OCCCCCCC(C)C` (stereo not given) is “inactive”; for `OCC(CO)(CO)CO` it is “inactive”. Same read-out and setting: for `CCCCCCCCCCCCCCCCOS(=O)(=O)O` the value was “inactive”.

For `CCc1ccc(O)c(C(C)(C)C)c1`, the result was inactive. Same read-out and setting: for `CC(=O)c1ccccc1` the value was “inactive”.

Turning to `O=C(O)c1cccc(C[C@@H]2COc3ccc(OCc4nc5cc(F)ccc5s4)cc3[C@@H]2O)c1`, the concentration at half-maximal activity (AC50) was 92 µM (active). With `CNC(C)=O`, the outcome was inactive. For `CCCC(CCC)C(=O)O`, the molecule was called inactive. Regarding `c1ccc2ncccc2c1`, the concentration at half-maximal activity (AC50) was 50 µM (active). For the molecule `NC(=O)NN=Cc1ccc([N+](=O)[O-])o1`, the outcome was inactive.

Consider `Cc1nc(-c2ccccn2)ncc1C(=O)Nn1cc(C)c2cc(F)ccc21`, for which the concentration at half-maximal activity (AC50) was 0.168 µM (active). Regarding `Nc1ccn([C@@H]2O[C@H](CO)[C@@H](O)[C@@H]2O)c(=O)n1`, the result was inactive.

For the molecule `OC[C@H]1O[C@@H]2O[C@H]3[C@H](O)[C@@H](O)[C@@H](O[C@H]4[C@H](O)[C@@H](O)[C@@H](O[C@H]5[C@H](O)[C@@H](O)[C@@H](O[C@H]6[C@H](O)[C@@H](O)[C@@H](O[C@H]7[C@H](O)[C@@H](O)[C@@H](O[C@H]1[C@H](O)[C@H]2O)O[C@@H]7CO)O[C@@H]6CO)O[C@@H]5CO)O[C@@H]4CO)O[C@@H]3CO`, the outcome was inactive. Same read-out and setting: for `OCCOCCOCCO` the value was “inactive”.

For `CCCCCCCCCCCCCCO`, the call was inactive.

With `Cc1ncc([C@@H](CCCCCCc2ccc3c(n2)NCCC3)CC(=O)O)cn1`, the molecule was classed as inactive. Turning to `O=C(NO)C1(NS(=O)(=O)c2ccc(Oc3ccc(F)cc3)cc2)CCOCC1`, the AC50 was 11.8 µM (active). Consider `CCOc1ccc2[nH]cc(C(=O)NCc3ccccc3)c(=O)c2n1`, for which the call was inactive. With `c1ccc2c(c1)-c1cccc3c1c-2cc1ccccc13`, the molecule was classed as inactive. On to `O=C(O)c1cccc(C(=O)O)c1`, for which the outcome was inactive. Consider `NC(=O)N1c2ccccc2C=Cc2ccccc21`, for which the half-maximal activity concentration (AC50) is 5.83 µM (active).

For the molecule `c1ccc(C(O[C@@H]2CCCN(CCc3ccc4c(c3)OCO4)C2)c2ccccc2)cc1`, the AC50 was 72 µM (active).

On to `CCCCCCCCCC`, for which the molecule was classed as inactive. As to `OCc1ccccc1`, the result was inactive. Same read-out and setting: the entry for `Cn1cc[nH]c1=S` is “inactive”; for `O=S1(=O)CCCO1` it is “inactive”. `NC(=O)N(O)[C@@H]1COc2cc(OCc3ccccc3)ccc21`: the concentration at half-maximal activity (AC50) is 16.2 µM (active). `CCCc1ccccc1`: the molecule was classed as inactive. Consider `CCn1nc(C)c2c1C(=O)NCC(c1ccc(O)cc1)=N2`, for which the AC50 was 32.9 µM (active).

Take `COCc1nnc(-c2ccc[n+]([O-])c2)n1-c1c(Cl)c(Cl)cc2[nH]c(=O)c(=O)[nH]c12`: the AC50 is 14.6 µM (active). As for `CC1(C)C(=O)N(Cl)C(=O)N1Cl`, the result was inactive. For `CC(C)C(=O)Nc1ccc([N+](=O)[O-])c(C(F)(F)F)c1`, the AC50 is 63.2 µM (active). As for `CCCCN1C(=O)[C@@H]([C@H](O)C2CCCCC2)NC(=O)C12CCN(Cc1ccc(Oc3ccc(C(=O)O)cc3)cc1)CC2`, the AC50 was 1.94 µM (active).
